Of roughly 7,900 targets only a part is listed; those with a hit were picked by preference. About 0.6% of all pairs of compound and target were hits.

UniProt Q14151, sequence (Q14151 whole entry, looked up): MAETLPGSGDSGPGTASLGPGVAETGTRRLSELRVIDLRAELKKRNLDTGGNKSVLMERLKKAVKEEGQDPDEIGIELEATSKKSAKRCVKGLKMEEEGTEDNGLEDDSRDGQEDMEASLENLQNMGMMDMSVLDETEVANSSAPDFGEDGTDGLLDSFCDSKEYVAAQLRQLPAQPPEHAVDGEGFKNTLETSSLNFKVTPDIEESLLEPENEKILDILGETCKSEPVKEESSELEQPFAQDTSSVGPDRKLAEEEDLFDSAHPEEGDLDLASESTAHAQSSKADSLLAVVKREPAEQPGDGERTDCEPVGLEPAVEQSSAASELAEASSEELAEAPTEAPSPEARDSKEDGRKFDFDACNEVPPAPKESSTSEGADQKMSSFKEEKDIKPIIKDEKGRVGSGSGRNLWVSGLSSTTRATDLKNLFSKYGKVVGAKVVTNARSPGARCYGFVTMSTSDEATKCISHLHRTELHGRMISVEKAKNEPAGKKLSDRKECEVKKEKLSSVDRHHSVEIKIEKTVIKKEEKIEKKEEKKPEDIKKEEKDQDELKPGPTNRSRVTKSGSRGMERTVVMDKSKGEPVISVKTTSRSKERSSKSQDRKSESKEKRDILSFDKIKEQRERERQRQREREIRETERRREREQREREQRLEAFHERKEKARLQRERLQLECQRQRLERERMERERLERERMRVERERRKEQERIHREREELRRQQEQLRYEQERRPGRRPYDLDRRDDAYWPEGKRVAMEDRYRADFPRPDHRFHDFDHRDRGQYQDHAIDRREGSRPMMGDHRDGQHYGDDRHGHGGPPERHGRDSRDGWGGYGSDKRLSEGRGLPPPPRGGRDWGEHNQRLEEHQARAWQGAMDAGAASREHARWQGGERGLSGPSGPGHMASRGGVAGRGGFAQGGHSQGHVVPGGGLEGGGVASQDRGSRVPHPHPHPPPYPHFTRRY
UniProt Q9NRX5, sequence (Q9NRX5 whole entry, looked up): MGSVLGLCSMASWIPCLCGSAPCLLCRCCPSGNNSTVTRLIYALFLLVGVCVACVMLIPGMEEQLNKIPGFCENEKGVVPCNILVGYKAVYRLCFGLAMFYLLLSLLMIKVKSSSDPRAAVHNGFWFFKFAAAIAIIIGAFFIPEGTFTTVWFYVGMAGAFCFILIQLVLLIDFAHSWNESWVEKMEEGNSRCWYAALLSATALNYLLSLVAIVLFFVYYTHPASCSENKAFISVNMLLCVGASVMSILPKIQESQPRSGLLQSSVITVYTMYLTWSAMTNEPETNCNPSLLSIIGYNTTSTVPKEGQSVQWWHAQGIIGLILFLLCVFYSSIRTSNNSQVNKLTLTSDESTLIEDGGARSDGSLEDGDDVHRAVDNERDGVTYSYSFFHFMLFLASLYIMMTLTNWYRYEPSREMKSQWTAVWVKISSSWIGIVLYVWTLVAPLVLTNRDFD
UniProt Q15436, sequence (Q15436 whole entry, looked up): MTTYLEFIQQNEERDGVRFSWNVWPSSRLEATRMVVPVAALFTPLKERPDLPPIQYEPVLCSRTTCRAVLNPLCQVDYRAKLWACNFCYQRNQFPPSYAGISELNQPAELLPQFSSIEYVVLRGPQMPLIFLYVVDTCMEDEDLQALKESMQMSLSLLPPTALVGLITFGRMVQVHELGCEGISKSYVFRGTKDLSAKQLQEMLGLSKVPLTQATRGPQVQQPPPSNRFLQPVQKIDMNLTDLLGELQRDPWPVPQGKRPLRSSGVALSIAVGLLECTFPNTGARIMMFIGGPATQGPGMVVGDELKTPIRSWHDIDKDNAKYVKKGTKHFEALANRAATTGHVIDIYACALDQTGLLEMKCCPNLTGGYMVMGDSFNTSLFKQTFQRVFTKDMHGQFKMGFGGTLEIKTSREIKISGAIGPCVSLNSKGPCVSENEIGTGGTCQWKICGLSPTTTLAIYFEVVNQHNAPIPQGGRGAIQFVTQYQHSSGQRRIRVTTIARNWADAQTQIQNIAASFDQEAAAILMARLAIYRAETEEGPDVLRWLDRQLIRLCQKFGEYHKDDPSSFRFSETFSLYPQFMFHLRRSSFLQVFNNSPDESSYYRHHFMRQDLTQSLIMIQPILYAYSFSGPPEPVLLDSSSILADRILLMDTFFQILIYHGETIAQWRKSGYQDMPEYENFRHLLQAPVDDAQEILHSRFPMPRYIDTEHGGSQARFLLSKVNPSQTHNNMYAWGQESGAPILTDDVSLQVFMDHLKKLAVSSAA
UniProt Q9Y6Y8, sequence (Q9Y6Y8 whole entry, looked up): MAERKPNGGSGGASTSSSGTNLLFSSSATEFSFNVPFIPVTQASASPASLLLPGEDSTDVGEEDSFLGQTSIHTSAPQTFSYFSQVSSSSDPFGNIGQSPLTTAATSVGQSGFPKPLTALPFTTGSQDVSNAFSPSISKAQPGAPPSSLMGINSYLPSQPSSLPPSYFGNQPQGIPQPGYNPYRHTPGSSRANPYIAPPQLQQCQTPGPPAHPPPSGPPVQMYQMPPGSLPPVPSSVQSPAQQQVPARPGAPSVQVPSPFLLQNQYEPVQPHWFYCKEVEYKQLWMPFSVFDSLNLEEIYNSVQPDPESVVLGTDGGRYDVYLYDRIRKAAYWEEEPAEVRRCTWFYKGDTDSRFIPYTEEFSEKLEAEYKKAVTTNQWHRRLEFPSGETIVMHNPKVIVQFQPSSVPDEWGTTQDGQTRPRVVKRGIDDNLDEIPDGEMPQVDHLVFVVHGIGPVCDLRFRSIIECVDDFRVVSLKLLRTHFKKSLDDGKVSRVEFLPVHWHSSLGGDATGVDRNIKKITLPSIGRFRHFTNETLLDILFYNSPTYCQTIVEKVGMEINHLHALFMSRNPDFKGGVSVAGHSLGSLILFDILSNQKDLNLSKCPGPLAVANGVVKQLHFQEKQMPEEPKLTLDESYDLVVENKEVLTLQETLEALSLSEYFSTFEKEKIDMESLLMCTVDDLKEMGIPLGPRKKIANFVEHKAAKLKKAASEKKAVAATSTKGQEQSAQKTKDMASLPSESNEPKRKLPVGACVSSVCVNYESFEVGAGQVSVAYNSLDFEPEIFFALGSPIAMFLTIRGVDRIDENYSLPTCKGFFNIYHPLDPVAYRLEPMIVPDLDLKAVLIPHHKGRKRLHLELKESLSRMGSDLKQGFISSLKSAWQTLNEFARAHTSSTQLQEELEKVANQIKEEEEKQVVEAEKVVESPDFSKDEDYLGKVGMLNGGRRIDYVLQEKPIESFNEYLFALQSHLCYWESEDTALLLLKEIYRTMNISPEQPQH
UniProt Q9H6H4, sequence (Q9H6H4 whole entry, looked up): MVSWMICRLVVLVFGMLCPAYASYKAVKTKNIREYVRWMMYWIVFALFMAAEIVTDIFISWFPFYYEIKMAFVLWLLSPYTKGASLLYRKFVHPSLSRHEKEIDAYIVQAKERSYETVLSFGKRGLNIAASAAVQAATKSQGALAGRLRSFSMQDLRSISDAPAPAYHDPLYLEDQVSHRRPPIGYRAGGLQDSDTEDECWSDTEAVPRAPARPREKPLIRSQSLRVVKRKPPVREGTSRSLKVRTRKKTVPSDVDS
UniProt P63208, sequence (P63208 whole entry, looked up): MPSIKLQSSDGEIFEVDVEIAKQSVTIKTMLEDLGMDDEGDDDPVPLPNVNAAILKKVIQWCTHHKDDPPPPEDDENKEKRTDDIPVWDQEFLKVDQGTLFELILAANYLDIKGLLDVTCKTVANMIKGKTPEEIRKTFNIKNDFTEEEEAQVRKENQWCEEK
UniProt Q9NW64, sequence (Q9NW64 whole entry, looked up): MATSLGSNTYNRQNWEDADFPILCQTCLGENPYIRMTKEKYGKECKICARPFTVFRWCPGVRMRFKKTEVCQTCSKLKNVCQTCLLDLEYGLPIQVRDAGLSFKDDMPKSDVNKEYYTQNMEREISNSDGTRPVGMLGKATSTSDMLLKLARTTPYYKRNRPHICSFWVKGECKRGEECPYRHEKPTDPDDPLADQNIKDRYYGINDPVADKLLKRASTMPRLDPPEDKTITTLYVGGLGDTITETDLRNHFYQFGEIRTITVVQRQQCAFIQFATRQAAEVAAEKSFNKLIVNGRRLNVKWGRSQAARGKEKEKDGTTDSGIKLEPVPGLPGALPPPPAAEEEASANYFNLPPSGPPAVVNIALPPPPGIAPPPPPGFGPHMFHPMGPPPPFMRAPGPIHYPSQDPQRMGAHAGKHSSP
UniProt Q8WWV3, sequence (Q8WWV3 whole entry, looked up): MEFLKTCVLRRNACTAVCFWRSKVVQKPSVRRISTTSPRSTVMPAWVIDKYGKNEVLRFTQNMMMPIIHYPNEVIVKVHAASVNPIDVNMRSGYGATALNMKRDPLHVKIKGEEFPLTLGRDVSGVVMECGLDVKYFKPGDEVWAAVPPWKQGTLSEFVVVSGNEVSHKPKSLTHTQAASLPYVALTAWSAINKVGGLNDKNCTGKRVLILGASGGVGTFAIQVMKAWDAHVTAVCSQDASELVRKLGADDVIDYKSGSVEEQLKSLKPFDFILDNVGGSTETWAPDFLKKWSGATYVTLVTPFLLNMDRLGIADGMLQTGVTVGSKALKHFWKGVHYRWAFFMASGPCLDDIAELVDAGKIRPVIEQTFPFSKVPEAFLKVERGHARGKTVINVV
UniProt Q8N0T1, sequence (Q8N0T1 whole entry, looked up): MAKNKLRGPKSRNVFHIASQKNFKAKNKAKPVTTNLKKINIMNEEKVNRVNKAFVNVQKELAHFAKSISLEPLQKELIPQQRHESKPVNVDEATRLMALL
UniProt Q7L099, sequence (Q7L099 whole entry, looked up): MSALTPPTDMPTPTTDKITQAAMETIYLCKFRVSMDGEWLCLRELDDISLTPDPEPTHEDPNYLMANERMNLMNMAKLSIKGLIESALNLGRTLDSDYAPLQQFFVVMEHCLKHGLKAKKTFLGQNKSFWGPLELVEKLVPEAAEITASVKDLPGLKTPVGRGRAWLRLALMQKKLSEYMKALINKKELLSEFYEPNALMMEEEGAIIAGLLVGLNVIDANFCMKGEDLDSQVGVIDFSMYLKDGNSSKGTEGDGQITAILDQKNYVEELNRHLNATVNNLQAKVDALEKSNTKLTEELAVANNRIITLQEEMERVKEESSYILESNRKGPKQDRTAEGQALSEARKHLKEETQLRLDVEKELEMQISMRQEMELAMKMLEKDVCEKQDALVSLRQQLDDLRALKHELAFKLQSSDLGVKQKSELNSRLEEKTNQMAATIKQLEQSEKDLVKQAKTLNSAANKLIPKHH

Compound in the assay: c1cn2cc(-c3ccc4cn[nH]c4c3)nc(Nc3ccc(N4CCOCC4)cc3)c2n1 [entospletinib]
Description: log2 fold change, soluble protein after heating vs DMSO (PISA); higher = thermal stabilisation; K562 cells, 10 uM, 30 min; active = over 0.2 and 3.5 SD of the protein, either way, in both replicates (recomputed). The procedure, abridged:
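K562 cells at 2×10^6 cells/mL were exposed to 10 μM compound for 30 min, then aliquots were heated for 3 min across 48°C-58°C, pooled, and extracted in PBS containing 0.5% NP-40 at 4°C. The supernatant after 21,000xg for 90 min was taken as soluble protein and measured by TMTpro 16plex LC-MS/MS with channel sums equalised. Thermal stability is reported relative to control samples, with values from duplicates. Fold changes are given on a log2 scale.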
In the case of SERINC1 (UniProt Q9NRX5), the log2 fold change was 0.022 (inactive).

For the target RTN4IP1 (UniProt Q8WWV3), the log2 fold change was -0.003 (inactive).

For RBM22 (UniProt Q9NW64), the log2 fold change was -0.015 (inactive).

Consider RRAS2 isoform 4 (UniProt P62070), for which the log2 fold change was -0.012 (inactive).

Turning to SEC23A (UniProt Q15436), the log2 fold change was 0.106 (inactive).

SCAMP2 (UniProt O15127): the log2 fold change was -0.078 (inactive).

Regarding REEP4 (UniProt Q9H6H4), the log2 fold change was 0.055 (inactive).

As to RB1CC1 (UniProt Q8TDY2), the log2 fold change was -0.041 (inactive).

In the case of RBM39 (UniProt Q14498), the log2 fold change was -0.125 (inactive).

For RAB3IL1 (UniProt Q8TBN0), the log2 fold change was 0.005 (inactive).

In the case of RPS2 (UniProt P15880), the log2 fold change was 0.08 (inactive).

As for RALA (UniProt P11233), the log2 fold change was -0.026 (inactive).

In the case of RNF41 (UniProt Q9H4P4), the log2 fold change was 0.044 (inactive).

Regarding SEC23IP (UniProt Q9Y6Y8), the log2 fold change was -0.06 (inactive).

Regarding SH3GLB2 (UniProt Q9NR46), the log2 fold change is 0.034 (inactive).

Consider RPS21 (UniProt P63220), for which the log2 fold change was -0.016 (inactive).

Turning to RPA1 (UniProt P27694), the log2 fold change is -0.024 (inactive).

For the target SEC24A (UniProt O95486), the log2 fold change was 0.024 (inactive).

Take RAPGEF4 (UniProt Q8WZA2): the log2 fold change is -0.14 (inactive).

As for ROR2 (UniProt Q01974), the log2 fold change was -0.025 (inactive).

In the case of RPS6KA2 isoform 2 (UniProt Q15349), the log2 fold change was 0.013 (inactive).

Consider RBBP6 (UniProt Q7Z6E9), for which the log2 fold change was 0.077 (inactive).

Turning to RRP12 (UniProt Q5JTH9), the log2 fold change is -0.132 (inactive).

Turning to SH3GL1 (UniProt Q99961), the log2 fold change is -0.008 (inactive).

Consider SLC19A1 (UniProt P41440), for which the log2 fold change is -0.121 (inactive).

On to SLC1A5 (UniProt Q15758), for which the log2 fold change is -0.032 (inactive).

As to RARS2 (UniProt Q5T160), the log2 fold change was 0 (inactive).

Take RABGAP1L isoform 3 (UniProt Q5R372): the log2 fold change was -0.021 (inactive).

For RPS3A (UniProt P61247), the log2 fold change is 0.082 (inactive).

On to SAFB2 (UniProt Q14151), for which the log2 fold change was 0.05 (inactive).

With RUFY3 isoform 3 (UniProt Q7L099), the log2 fold change was -0.046 (inactive).

As to RPS4X (UniProt P62701), the log2 fold change was 0.082 (inactive).

Take RRAGB (UniProt Q5VZM2): the log2 fold change was -0.04 (inactive).

In the case of RPRD1B (UniProt Q9NQG5), the log2 fold change was 0.037 (inactive).

RBIS (UniProt Q8N0T1): the log2 fold change was -0.031 (inactive).

With RSL1D1 (UniProt O76021), the log2 fold change was 0.01 (inactive).

On to SKP1 (UniProt P63208), for which the log2 fold change was 0.008 (inactive).

Values taken from the supplement of paper PMC10849652.
